This is a sample that favours compounds with a hit; in the whole collection about 1.7% have one here.
GLP1R inv ag: qHTS of GLP-1 Receptor Inverse Agonists (Inhibition Mode) | AID 624417, 2012 | 410,000 compounds, 1.6% hits | Potency, µM (titrated, usually from 38.3 µM), for inactives: top-dose activity change, negative = inhibition, hits mostly inhibitors | Glucagon-like peptide 1 receptor (Homo sapiens), P43220 | HEK293 GLP-1R CRE-luciferase, luminescence, 24 h; GLP-1R form is constitutively active; also: % is scaled to controls: 0 for no effect and ±100 for the full control effect; nearly all actives have a fitted effect of over 55% in size
Target sequence (P43220 whole entry, looked up): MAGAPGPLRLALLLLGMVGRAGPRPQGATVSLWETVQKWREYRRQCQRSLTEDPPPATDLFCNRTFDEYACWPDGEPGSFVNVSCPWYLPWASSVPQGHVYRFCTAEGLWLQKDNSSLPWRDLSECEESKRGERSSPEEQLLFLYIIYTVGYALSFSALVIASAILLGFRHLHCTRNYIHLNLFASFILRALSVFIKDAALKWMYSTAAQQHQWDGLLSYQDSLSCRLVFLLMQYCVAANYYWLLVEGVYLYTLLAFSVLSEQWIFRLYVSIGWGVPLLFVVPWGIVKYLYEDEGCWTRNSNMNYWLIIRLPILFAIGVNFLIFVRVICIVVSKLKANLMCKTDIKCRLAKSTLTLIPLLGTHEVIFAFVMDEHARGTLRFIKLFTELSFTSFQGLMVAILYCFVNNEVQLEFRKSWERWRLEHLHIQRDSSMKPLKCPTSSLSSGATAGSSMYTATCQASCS
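HEK293 cells stably co-expressing a cAMP-responsive luciferase reporter and constitutively active GLP-1R were seeded, incubated 12 h, then exposed to compounds for 24 h at 37 C. Luminescence was read 12 min after detection reagent; inverse agonists lower signal.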
GLP1R cytotox: qHTS of GLP-1 Receptor Inverse Agonists: Cytotox Screen; HEK293 cAMP-luciferase reporter cells, luminescence, 24 h; Potency, µM (doses to about 38.3 µM), without a hit: at the highest dose activity change, negative = inhibition, most hits filed as inhibitors; 410,000 compounds, 0.13% hits; AID 624418, 2012;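 also: loss of luciferase light is scored as toxicity; % is scaled to controls: 0 for no effect and ±100 for the full control effect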
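1536-well qHTS counterscreen of the MLSMR; 200 cells/uL, 12 h pre-incubation, 23 nL cpd, 24 h at 37 deg C 5% CO2, luciferase detection reagent, 12 min RT, luminescence. Inhibition = undesired.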
GLP-1R agonist: qHTS of GLP-1 Receptor Agonists. Glucagon-like peptide 1 receptor (Homo sapiens), P43220. HEK293 GLP-1R CRE-luciferase, luminescence, 4-6 h; cells express a hypersensitive GLP-1R form. Potency, µM (doses to about 45.6 µM), for inactives: at the top dose activation, most hits filed as activators. 380,000 compounds, 0.007% hits; also: % of control where 0% means no effect
PTHR1 agonist: qHTS for PTHR1 Agonists: Primary Screen | Potency, µM (top dose mostly 115 µM), without a hit: top-dose activation, most hits filed as activators | HEK293 GP2 PTHR1 cells, GloSensor cAMP luminescence, 1 h | AID 743266, 2014 | 410,000 compounds, 0.075% hits; also: nearly all actives have a fitted effect of over 55% in size
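HEK-293-derived GP2 cells expressing PTHR1 and a GloSensor cAMP reporter, 3,000/well, plated overnight, given luciferin plus IBMX (each 0.5 mM as added) for 1 h at 37 °C, then compound for 1 h at 37 °C. Luminescence was read after 15 min at room temperature.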
* marks the source's active call; other numbers are inactive results; ! = a repeat was not active; [ ] = dose if it differs, or a comment. Calls follow the shape of the dose curve; as a rule, active = well fitted curve in the direction sought with a large enough effect; inconclusive = small, poorly fitted or top-dose-only effect, or another doubt; inactive = no such curve, though single readings can be large; an effect the other way counts as inactive or inconclusive. Potency is read from the fitted curve at half-maximal effect.

Screening CCOC(=O)c1cc(-c2ccc(F)cc2)n(CCC(=O)NC2CCN(Cc3ccccc3)CC2)c1C returned GLP1R inv ag 7.9µM*, GLP1R cytotox inconclusive, GLP-1R agonist 14% and PTHR1 agonist inactive.
Screening CN(C)CC/C=C1\c2ccccc2COc2ccccc21 returned GLP1R inv ag 10µM*, GLP1R cytotox -10%, GLP-1R agonist -1% and PTHR1 agonist -21%.
For CC(=O)Nc1cccc(-c2ccnc3c2CC(C)(C(=O)Nc2cccc(C(F)(F)F)c2)O3)c1 (configuration not stated) the results were GLP1R inv ag 11µM*, GLP1R cytotox -34%, GLP-1R agonist 2% and PTHR1 agonist -24%.
`O=C(NCc1cccc(C(F)(F)F)c1)C1CC(c2ccccc2[N+](=O)[O-])=NO1` (configuration not stated) gave GLP1R inv ag inconclusive, GLP1R cytotox 2%, GLP-1R agonist -1% and PTHR1 agonist -18%.
Cc1ccc(NNC(=O)c2cc(C(C)(C)C)nn2Cc2ccccc2)cc1 was read as GLP1R inv ag 3.2µM*, GLP1R cytotox 4%, GLP-1R agonist -1% and PTHR1 agonist inactive.
For CCOC(=O)C1=C(CS(=O)(=O)c2ccc(C)c(C)c2)NC(=O)NC1c1ccccc1OCC (configuration not stated) the results were GLP1R inv ag -4%, GLP1R cytotox 2%, GLP-1R agonist -1% and PTHR1 agonist inactive.
`O=C(N/N=C/c1ccccc1O)c1ccc2c(c1)OCO2` gave GLP1R inv ag inconclusive, GLP1R cytotox 83%, GLP-1R agonist 11% and PTHR1 agonist -19%.
CC(Sc1ccc(Cl)cc1)C(=O)Nc1ccc2c(c1)OCO2 (configuration not stated) was read as GLP1R inv ag inconclusive, GLP1R cytotox 5%, GLP-1R agonist 3% and PTHR1 agonist inactive.
For Cc1[nH]n(C(N)=S)c(=O)c1N=Nc1ccc2ccccc2c1 the results were GLP1R inv ag inconclusive, GLP1R cytotox inconclusive, GLP-1R agonist 3% and PTHR1 agonist -36%.
`O=C(Nc1cc(Cl)cc(Cl)c1)C1CC(=O)N(C2CCCC2)C1` (configuration not stated) gave GLP1R inv ag 8.9µM*, GLP1R cytotox -3%, GLP-1R agonist 3% and PTHR1 agonist inactive.
For Cc1cccc(-c2ocnc2C(=O)Nc2ccccc2NC(=O)c2ccccn2)c1 the results were GLP1R inv ag 0.5µM*, GLP1R cytotox inconclusive, GLP-1R agonist 14% and PTHR1 agonist -13%.
Screening Cc1ccc(C)c(Nc2nc3nonc3nc2Nc2cccc(C)c2C)c1 returned GLP1R inv ag inconclusive, GLP1R cytotox inconclusive and PTHR1 agonist -83%.
Cc1nn(C)c(Nc2ccc(Br)cc2)c1Br was read as GLP1R inv ag inconclusive, GLP1R cytotox -19%, GLP-1R agonist 9% and PTHR1 agonist -54%.
For Cc1ccccc1-c1cc(C(=O)NCc2ccc(OC(F)(F)F)cc2)n(CC2CC(c3cccnc3)=NO2)n1 (configuration not stated) the results were GLP1R inv ag 22µM*, GLP1R cytotox 0%, GLP-1R agonist 2% and PTHR1 agonist -16%.
For Cc1ccc(CN2C(=O)C(O)(c3c[nH]c4ccccc34)c3cc(Cl)ccc32)cc1 (configuration not stated) the results were GLP1R inv ag inconclusive, GLP1R cytotox -16%, GLP-1R agonist -8% and PTHR1 agonist -16%.
Screening Cc1cc(C)n(-c2nc(NCCO)c3c4c(sc3n2)CCCC4)n1 returned GLP1R inv ag 4.5µM*, GLP1R cytotox inconclusive, GLP-1R agonist 24% and PTHR1 agonist -29%.
`COc1cc(OC)nc(Oc2ccccc2C(=O)Oc2ccc(Cl)cc2)n1` gave GLP1R inv ag 3.2µM*, GLP1R cytotox -21%, GLP-1R agonist 18% and PTHR1 agonist inactive.
COc1ccc(CCNC(=O)c2ccc3c(c2)c(C)c(C)n3Cc2ccccc2)c(OC)c1OC was read as GLP1R inv ag inconclusive, GLP1R cytotox -3% and PTHR1 agonist inactive.
`O=C(/C=C/Nc1ccccc1Br)c1ccccn1` gave GLP1R inv ag 2µM*, GLP1R cytotox -3%, GLP-1R agonist -22% and PTHR1 agonist -18%[57.5 µM].
`O=S(=O)(O)c1ccc(N=Nc2ccccc2)cc1` gave GLP1R inv ag 12%, GLP1R cytotox 0%, GLP-1R agonist 11% and PTHR1 agonist 9%.
Screening COC(=O)C1(Cc2cc(-c3cccc(Br)c3)no2)CCN(C(=O)OC(C)(C)C)CC1 returned GLP1R inv ag 10µM*, GLP1R cytotox -13%, GLP-1R agonist 11% and PTHR1 agonist -44%.
`Cc1ccc(NC(=O)CSc2nc3ncccc3[nH]2)cc1F` gave GLP1R inv ag 5%, GLP1R cytotox 0% and PTHR1 agonist inactive.
For CC(Oc1ccccc1)C(=O)N1CCN=C1SCc1ccccc1F (configuration not stated) the results were GLP1R inv ag 4µM*, GLP1R cytotox -6%, GLP-1R agonist 12% and PTHR1 agonist inactive.
For C=CCN(CC=C)C(=S)NC(=O)/C=C/c1ccc(C)cc1 the results were GLP1R inv ag 0%, GLP1R cytotox -2%, GLP-1R agonist 14% and PTHR1 agonist inactive.
Screening CCn1cc(S(=O)(=O)c2ccccc2)c(=O)c2cc(F)c(N3CCCC3)cc21 returned GLP1R inv ag 8%, GLP1R cytotox 0% and PTHR1 agonist -2%.
CCCSc1ccc2nc(-c3ccccc3)cn2c1 was read as GLP1R inv ag 2.5µM*, GLP1R cytotox -1%, GLP-1R agonist -29% and PTHR1 agonist inactive.
O=C(COc1ccc(Cl)cc1Cl)NC(=O)NC1CCCC1 was read as GLP1R inv ag inconclusive, GLP1R cytotox -2%, GLP-1R agonist 27% and PTHR1 agonist -21%.
For Cc1ccc(-n2c(=O)c3c(cnn3C)n(CC(=O)Nc3cc(C)ccc3C)c2=O)cc1 the results were GLP1R inv ag 1%, GLP1R cytotox -6% and PTHR1 agonist inactive.
Screening COc1ccc(N(Cc2cccs2)C(=O)c2ccco2)cc1 returned GLP1R inv ag inconclusive, GLP1R cytotox -22% and PTHR1 agonist -12%.
`CCN1CCN(c2ncc3c(n2)CCN(Cc2cc(Br)cs2)C3)CC1` gave GLP1R inv ag 4.5µM*, GLP1R cytotox 12% and PTHR1 agonist -28%.
`Cn1c(=O)c2[nH]c(C3CCC3)nc2n(C)c1=O` gave GLP1R inv ag 11%, GLP1R cytotox 24%, GLP-1R agonist 1% and PTHR1 agonist 9%.

Screens: PubChem BioAssay, National Center for Advancing Translational Sciences (NCATS)
